Assay outcomes deposited in PubChem BioAssay by several laboratories.
Arbovirus anti: blocks arbovirus infection | arbovirus infection cell-based antiviral screen | inhibition, % at 10 µM | 200,000 compounds, 0.37% hits | AID 1251; in the data active = inhibition above about 30%
Measles CPE: protection of cells from measles virus; protection (pct of control), % at 4 µM; Measles virus-infected cells, CPE protection, absorbance; 140,000 compounds, 1.5% hits; in the data active = protection mostly above about 24%, no sharp cut-off; inactive = mostly below about 26%
ROMK mod: modulates human ROMK potassium channel activity; B-score at 10 µM; Tet-inducible ROMK, thallium flux fluorescence; actives lie on both sides; AID 1918; 130,000 compounds, 2% hits; P48048;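 active = signal ratio slope over the read window, or its plate-corrected B-score, at least 3 SD from the plate mean, either direction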;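 also: B-score of the F/F0 ratio slope over 7 to 12 s after thallium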
Target sequence (P48048 whole entry, looked up): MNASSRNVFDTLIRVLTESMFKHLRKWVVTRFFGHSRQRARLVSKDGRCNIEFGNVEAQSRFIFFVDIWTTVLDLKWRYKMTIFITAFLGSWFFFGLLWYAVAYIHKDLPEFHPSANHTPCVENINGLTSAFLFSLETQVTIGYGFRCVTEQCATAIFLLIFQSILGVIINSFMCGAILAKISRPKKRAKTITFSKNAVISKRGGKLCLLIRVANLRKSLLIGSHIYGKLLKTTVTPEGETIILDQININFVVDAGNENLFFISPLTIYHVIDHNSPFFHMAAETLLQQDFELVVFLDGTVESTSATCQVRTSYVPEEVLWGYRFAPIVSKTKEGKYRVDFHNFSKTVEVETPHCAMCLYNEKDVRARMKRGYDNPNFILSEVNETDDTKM
Cl transport mod: KCC2 (human) Cl- transport modulation; Q9H2X9; KCC2 cells, thallium flux FluoZin-2 fluorescence; B-score of Tl+ flux slope (higher = more flux/activation; lower = inhibition) at 10 µM; 190,000 compounds, 2.2% hits; AID 1456;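 active = thallium flux slope and its plate-corrected score both differing from the plate sample mean at a set confidence after two filtering rounds, in either direction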;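 also: slope of fluorescence scaled to starting intensity during 10 to 20 s after thallium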
HSV replic up: HSV replication enhancement. 220,000 compounds, 0.005% hits. maximum fold increase. HSV replication augmentation in cells, fold increase. AID 1956; in the data active = maximum fold increase above about 1.5; inconclusive = no clear call, values can overlap the other calls; tested in PC3 cells
ROMK retest: retested hit modulating human ROMK potassium channel; AID 1917; ROMK thallium flux, fluorescence ratio; stronger effect = lower value; normalized thallium flux (F/F0 slope) at 10 µM; shares compounds with ROMK mod; 3,000 compounds, 54% hits;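 active = Flux at 10 µM at least 3 SD below or above vehicle control mean in one or both replicates; inconclusive = no clear call, values can overlap the other calls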
* hit, by the source's call; i = inactive; u = inconclusive; x = no result shown. The list is not random: actives were taken first. Their share in the collection is about 4%.

SMILES | Arbovirus anti | Measles CPE | ROMK mod | Cl transport mod | HSV replic up | ROMK retest
Cc1cccc(Nc2ncccc2C(=O)O)c1C | -1 | 19 | x | -0.98 | i | 0.079
O=C(COC(=O)CCC(=O)c1cccs1)NCc1ccccc1 | -2 | x | x | -0.28 | i | x
O=C(CSc1nccc(=O)[nH]1)Nc1cccc(S(=O)(=O)N2CCOCC2)c1 | 8 | x | -0.7 | -0.069 | i | x
CC(Oc1ccc(Cl)cc1Cl)C(=O)OCn1nnc2ccccc2c1=O (stereo unspecified) | 4 | 10 | 3.7* | 0.44 | i | 0.083
OC(COc1ccc2cc(Br)ccc2c1)CN1CCCC1 (stereo unspecified) | -43 | 10 | x | x | i | 0.064*
COc1cc(/C=C(\C#N)C(=O)c2c[nH]c3ccccc23)cc(OC)c1O | 0 | x | -5.6* | -2.9 | u | 0.041*
CCn1c(COc2c(C)cccc2C)nnc1SCC(=O)N1CCN(c2ccccc2)CC1 | -9 | x | x | -1.5 | i | x
CCOC(=O)CN(c1ccccn1)S(=O)(=O)c1ccc(OC)cc1 | 3 | x | 0.44 | 1.1 | i | x
Cc1ccc(CNC(=O)Cn2ccc3ccccc3c2=O)o1 | -3 | 15 | x | 0.86 | i | 0.073
O=C1c2ccccc2C(Nc2ccc3c(c2)OCCO3)N1Cc1ccccc1 (stereo unspecified) | 8 | 7 | x | -2.4 | i | 0.078
CCNc1nc(NC(C)C)nc(NS(=O)(=O)c2ccc(N)cc2)n1 | 0 | 19 | 0.87 | x | i | x
CCOC(=O)CN1C(=O)N[C@@H](c2cccc(C(F)(F)F)c2)C(C(=O)OC)=C1C | x | x | x | x | i | x
COC(=O)c1cnc(NNS(=O)(=O)c2ccc(Cl)cc2)nc1C(F)(F)F | x | x | -0.035 | 0.34 | i | x
COc1ccc(CCNC(=O)Nc2ccccc2[N+](=O)[O-])cc1 | 15 | x | -0.031 | -0.0019 | i | x
Cc1c(NC(=O)/C(C#N)=C/c2ccc(-c3ccc(Cl)cc3)o2)c(=O)n(-c2ccccc2)n1C | -1 | 2 | -2.6* | -3 | i | 0.08
O=C1/C(=C\Nc2ccc(Cl)cc2)CCN1c1ncccn1 | 0 | 2 | x | x | i | x
COc1ccc(OC)c(NC(=O)c2ccno2)c1 | 4 | x | 0.94 | 0.95 | i | x
Cc1[nH]nc(SCC(=O)NCc2ccccc2)c1[N+](=O)[O-] | 3 | 3 | -2.3* | -1.5 | i | 0.074
Cc1ccc(C)c(NC(=S)Nc2ncccc2C)c1 | 7 | x | -0.7 | 0.43 | i | x
Cc1ccc(C(=O)NC2CCCc3ccccc32)o1 (stereo unspecified) | 2 | 39 | x | x | i | x
COc1ccc(-c2csc(NC(=O)c3ccc(OCC(=O)N4CCOCC4)c(OC)c3)n2)cc1OC | 15 | 19 | x | -1.4 | i | x
Cc1ccc(-c2c(C)sc3ncn(CC(=O)N4CCOCC4)c(=O)c23)cc1C | x | x | x | 0.5 | i | x
COc1ccc(/C=N/NC(=O)c2c(C)nnn2-c2nonc2N)cc1OC | 1 | x | -0.31 | 0.34 | i | x
O=C1CC(/C=C/c2ccc(Cl)cc2)=Nc2ccccc2N1 | 8 | x | -3.4* | -0.22 | i | 0.059*
O=C(CSc1nc2c(sc3ccccc32)c(=O)n1CCCN1CCCC1)NCc1ccccc1 | -31 | x | -3.5* | -1.1 | i | 0.06*
SMILES | Arbovirus anti | Measles CPE | ROMK mod | Cl transport mod | HSV replic up | ROMK retest
Cc1cccc(-n2c(Cc3ccccc3)nnc2SCc2ccc([N+](=O)[O-])cc2)c1 | -18 | 2 | -7.4* | -1.7 | i | 0.044*
Cc1c(C(=O)C(=O)N2c3ccccc3CC2C)c2ccccc2n1C (stereo unspecified) | -9 | x | -0.077 | -2.8 | i | x
Cn1cnc2cc(NC(=O)c3ccc(Cl)cc3)ccc21 | 0 | 13 | x | -0.05 | i | 0.082
Cc1cc(C(=O)NNC(=S)Nc2ccccc2)nn1C | -6 | x | -0.65 | -0.46 | i | x
NC(=S)Nc1cccc(Cl)c1 | x | x | -0.38 | -0.48 | i | x
c1ccc(-c2nnc(CSc3nnc(-c4ccncc4)n3Cc3ccco3)o2)cc1 | 8 | 4 | x | -0.67 | x | x
CC(=O)c1ccc(Nc2cc(C)nc3ccccc23)cc1 | -19 | x | -0.024 | -0.66 | i | x
Cc1ccc(Cn2c(CN3CCN(C(=O)c4ccco4)CC3)nc3c2c(=O)n(C)c(=O)n3C)cc1 | 10 | 7 | 2.6* | x | x | 0.092
CC(C)Sc1nc2c([nH]1)c(=N)ncn2Cc1ccccc1 | 11 | x | -4.4* | -0.88 | i | 0.057*
CC(C)c1ccc(OCC(=O)N(c2ccccn2)C2CCCCC2)cc1 | 3 | 19 | -2.6* | -1.5 | i | 0.055*
CN(Cc1ccccc1)Cc1nc2c(c(=O)n(C)c(=O)n2C)n1CCCc1ccccc1 | -20 | 7 | -3.6* | -0.47 | i | 0.065*
O=c1[nH]c(=O)n(-c2ccccc2)c2c1C(C(F)(F)F)(C(F)(F)F)N=C(CCC1CCCCC1)N2 | 2 | 8 | -3.4* | -1.6 | i | 0.062*
O=C(CCOc1ccccc1)Nc1ccc([N+](=O)[O-])cc1 | 8 | x | -0.93 | -1.5 | i | x
c1ccc(CSc2ccc(-c3cccnc3)nn2)cc1 | 2 | x | -1 | -0.93 | i | x
Cc1ccc(CN2CCNC2=O)cc1 | 12 | 10 | x | 0.69 | i | x
Cc1cccc(CN2CCC(CNC(=O)CSc3cc(=O)n(C)c4cc(Cl)ccc34)CC2)c1 | x | x | x | 0.79 | i | x
COc1ccccc1N1CCN(C(=O)Cn2nc3n(C)c4ccccc4n3c(=O)c2=O)CC1 | 5 | x | 0.1 | x | i | x
O=C(/C=C/c1ccc(Br)cc1)c1ccco1 | 4 | 7 | -5.4* | -0.29 | i | u
O=C(NCCCOc1cccc(CN2CCCCC2)c1)c1ccc(Cl)c(Cl)c1 | -31 | 5 | -3.5* | 0.54 | i | 0.057*
O=C(NCCc1c[nH]c2ccccc12)/C(=C/c1ccco1)NC(=O)c1ccco1 | 3 | x | 2.3* | -0.39 | i | 0.088
CCOC(=O)C1(CCOc2ccccc2)CCN(Cc2cccn2-c2ncccn2)CC1 | -3 | x | -3.7* | x | i | u
COc1ccc(CC(=O)N2CCCc3ccccc32)cc1 | 7 | 5 | x | 0.38 | i | 0.077
OCCOCCNc1ncnc2sc(-c3ccccc3)cc12 | 1 | 6 | -1.8* | -0.59 | i | 0.064*
COc1cccc(/C=N/n2c(SC)nnc2-c2ccccc2)c1O | -1 | 8 | 3.6* | x | x | 0.081
Cc1ccc2[nH]c(O)c(N=O)c2c1 | x | x | x | x | i | x
SMILES | Arbovirus anti | Measles CPE | ROMK mod | Cl transport mod | HSV replic up | ROMK retest
COc1ccc(Nc2nc(N)nc(CSC(=S)N3CCCCC3C)n2)cc1 (stereo unspecified) | x | x | x | -1.8 | i | x
Cc1ccc(-c2nn3c(C)nnc3s2)cc1NCc1c(F)cccc1Cl | -16 | 3 | x | -0.36 | i | 0.075
COc1cc(CNC(C)(C)CO)cc(Br)c1OCc1ccc(Cl)cc1 | -34 | 3 | -5.1* | 0.56 | i | 0.056*
CCSc1nnc(NC(=O)NC(CC)(C(F)(F)F)C(F)(F)F)s1 | -22 | 5 | -4* | x | i | 0.058*
Cc1cc(NC(=O)c2coc(=O)c(Br)c2)ccc1C(C)C | x | x | x | -1.4 | i | x
CN(C)c1cccc(NC(=O)c2ccco2)c1 | -6 | x | 2.6* | 0.5 | i | 0.077
